According to PubChem BioAssay AID1159580 (chemical genetic matrix, 2015):
Where “and” joins values, the source holds several entries; their conditions need not be identical. Equal entries are not always repeated. In all, about 5,500 compounds went through this assay and about 2,000 (36%) were called active. Not shown: some 18% with an inconclusive outcome. Rule as the data show it: active = normalized growth mostly below about 0.91 (no sharp cut-off); inconclusive = no clear call, values can overlap the other calls; inactive = mostly above about 0.92. Some of the results follow.

Assay: chemical genetic growth profiling, strain panel (AID 1159580);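 also: tested at 20 µM; growth read once vehicle control cultures reached saturation at 30 °C; 1 = growth at the plate median or of vehicle wells; lower values mean less growth of the strain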
Settings: S. cerevisiae deletion strains, growth OD

Measured: normalized growth

Cc1cc(OC(=O)c2c(C)cc(O)cc2O)cc(O)c1C(=O)O
inactive: locus YAL021C, strain ccr4, hits give low values 1.02 | locus YAL026C, strain drs2, hits give low values 0.991 | locus YAL030W, strain snc1, hits give low values 0.995 | locus YBL061C, strain skt5, hits give low values 0.973 | locus YBR009C, strain hhf1, hits give low values 0.991 | locus YBR021W, strain FUR4, hits give low values 1.01 | locus YBR023C, strain chs3, hits give low values 0.978 | locus YBR171W, strain sec66, hits give low values 0.988 | locus YBR229C, strain ROT2, hits give low values 1.01 | locus YBR231C, strain swc5, hits give low values 0.992 | locus YBR279W, strain paf1, hits give low values 0.997 | locus YCL011C, strain gbp2, hits give low values 0.991 | locus YCL016C, strain dcc1, hits give low values 0.992 | locus YCL029C, strain bik1, hits give low values 1 | locus YCL061C, strain MRC1, hits give low values 0.989 | locus YCL069W, strain vba3, hits give low values 0.998 | locus YCR088W, strain abp1, hits give low values 0.997 | locus YDL005C, strain med2, hits give low values 0.983 | locus YDL035C, strain GPR1, hits give low values 1 | locus YDL040C, strain nat1, hits give low values 0.98 | locus YDL074C, strain BRE1, hits give low values 0.999 | locus YDL101C, strain DUN1, hits give low values 1.01 | locus YDL134C, strain PPH21, hits give low values 0.99 | locus YDL185W, strain tfp1, hits give low values 1 | locus YDL192W, strain arf1, hits give low values 0.979 | locus YDR001C, strain nth1, hits give low values 1 | locus YDR069C, strain doa4, hits give low values 0.966 | locus YDR101C, strain arx1, hits give low values 0.977 | locus YDR137W, strain rgp1, hits give low values 0.985 | locus YDR159W, strain sac3, hits give low values 0.987 | locus YDR162C, strain NBP2, hits give low values 1.01 | locus YDR195W, strain ref2 0.962 | locus YDR297W, strain sur2, hits give low values 0.99 | locus YDR318W, strain mcm21, hits give low values 0.981 | locus YDR334W, strain swr1, hits give low values 0.987 | locus YDR335W, strain msn5, hits give low values 1.01 | locus YDR388W, hits give low values 1.02 | locus YDR392W, strain spt3, hits give low values 0.991 | locus YDR502C, strain sam2, hits give low values 0.979 | locus YEL003W, strain gim4, hits give low values 0.972 | locus YEL037C, strain rad23, hits give low values 1 | locus YEL061C, strain CIN8 (second series), hits give low values 0.993 | locus YEL061C, strain CIN8, hits give low values 1.01 | locus YER015W, strain faa2, hits give low values 0.986 | locus YER016W, strain bim1, hits give low values 0.993 | locus YER110C, hits give low values 1.01 | locus YER111C, strain swi4, hits give low values 0.974 | locus YER155C, strain BEM2 (second series), hits give low values 0.966 | locus YER155C, strain BEM2, hits give low values 1.02 | locus YER167W, strain BCK2, hits give low values 1.01 | locus YFR010W, strain ubp6, hits give low values 0.968 | locus YGL078C, strain dbp3, hits give low values 0.967 | locus YGL086W, strain mad1, hits give low values 0.972 | locus YGL167C, strain pmr1, hits give low values 0.972 | locus YGL173C, strain kem1, hits give low values 0.981 | locus YGL227W, strain vid30, hits give low values 0.996 | locus YGL240W, strain doc1, hits give low values 0.957 | locus YGL248W, strain PDE1, hits give low values 1 | locus YGL253W, strain hxk2, hits give low values 0.99 | locus YGR135W, strain pre9, hits give low values 0.973 | locus YGR252W, strain gcn5, hits give low values 0.935 | locus YHR013C, strain ard1, hits give low values 0.966 | locus YHR027C, strain rpn1, hits give low values 1.01 | locus YHR030C, strain SLT2, hits give low values 0.976 | locus YHR079C, strain IRE1 (second series), hits give low values 1 | locus YHR079C, strain IRE1, hits give low values 0.968 | locus YHR094C, strain hxt1, hits give low values 1.02 | locus YHR129C, strain ARP1, hits give low values 0.997 | locus YHR142W, strain chs7, hits give low values 1 | locus YHR200W, strain rpn10, hits give low values 0.985 | locus YIL066C, strain RNR3, hits give low values 1.01 | locus YIL073C, strain SPO22, hits give low values 1.01 | locus YIL125W, strain kgd1, hits give low values 0.995 | locus YIR030C, strain dcg1, hits give low values 1 | locus YJL092W, strain hpr5, hits give low values 0.989 | locus YJL095W, strain BCK1 (second series), hits give low values 0.986 | locus YJL095W, strain BCK1, hits give low values 0.991 and 0.996 | locus YJL115W, strain asf1, hits give low values 0.987 | locus YJL129C, strain trk1, hits give low values 0.983 | locus YJL134W, strain LCB3, hits give low values 1.02 | locus YJL154C, strain vps35, hits give low values 0.993 | locus YJL164C, strain tpk1, hits give low values 1.02 | locus YJL166W, strain qcr8, hits give low values 0.987 | locus YJL168C, strain set2, hits give low values 1 | locus YJL187C, strain SWE1 (second series), hits give low values 0.993 | locus YJL187C, strain SWE1, hits give low values 1 | locus YJR043C, strain POL32, hits give low values 1 | locus YJR066W, strain TOR1, hits give low values 0.894 | locus YJR075W, strain HOC1, hits give low values 1.01 | locus YKL009W, strain mrt4, hits give low values 0.991 | locus YKL068W, hits give low values 1.02 | locus YKL085W, strain MDH1 (second series), hits give low values 1 | locus YKL085W, strain MDH1, hits give low values 1 | locus YKL160W, strain elf1, hits give low values 1.02 | locus YKL190W, strain CNB1, hits give low values 1.01 | locus YKR001C, strain vps1, hits give low values 0.98 | locus YKR026C, strain gcn3, hits give low values 0.983 | locus YKR091W, strain srl3, hits give low values 0.992 | locus YLL001W, strain dnm1, hits give low values 1.01 | locus YLL026W, hits give low values 0.991 | locus YLL041C, strain sdh2, hits give low values 0.972 | locus YLR027C, strain aat2, hits give low values 0.99 | locus YLR039C, strain RIC1, hits give low values 0.914 | locus YLR058C, strain SHM2, hits give low values 0.992 | locus YLR102C, strain apc9, hits give low values 1.01 | locus YLR113W, strain HOG1, hits give low values 1.01 | locus YLR221C, strain rsa3, hits give low values 0.979 | locus YLR258W, strain gsy2, hits give low values 0.992 | locus YLR262C, strain YPT6 (second series), hits give low values 1.01 | locus YLR262C, strain YPT6, hits give low values 0.989 | locus YLR268W, strain sec22, hits give low values 0.983 | locus YLR320W, strain mms22, hits give low values 0.975 | locus YLR330W, strain CHS5, hits give low values 1.01 | locus YLR342W, strain FKS1 (second series), hits give low values 1.01 | locus YLR342W, strain FKS1, hits give low values 0.991 | locus YLR357W, strain rsc2, hits give low values 0.984 | locus YLR370C, strain arc18, hits give low values 0.978 | locus YLR371W, strain rom2, hits give low values 1 | locus YLR384C, strain iki3, hits give low values 0.963 | locus YLR418C, strain cdc73, hits give low values 0.951 | locus YML016C, strain PPZ1, hits give low values 1.01 | locus YML032C, strain rad52, hits give low values 0.979 | locus YML120C, strain ndi1, hits give low values 0.994 | locus YML124C, strain tub3, hits give low values 1 | locus YMR058W, strain fet3, hits give low values 0.99 | locus YMR078C, strain ctf18, hits give low values 1 | locus YMR125W, strain sto1, hits give low values 0.992 | locus YMR129W, hits give low values 0.996 | locus YMR205C, strain PFK2, hits give low values 1.03 | locus YMR223W, strain ubp8, hits give low values 0.975 | locus YMR231W, strain pep5, hits give low values 0.955 | locus YMR307W, strain GAS1, hits give low values 0.988 | locus YNL067W, strain RPL9B, hits give low values 1 | locus YNL071W, strain lat1, hits give low values 1.02 | locus YNL153C, strain GIM3, hits give low values 0.985 | locus YNL183C, strain NPR1, hits give low values 0.933 | locus YNL209W, strain ssb2, hits give low values 0.996 | locus YNL233W, strain BNI4, hits give low values 0.989 | locus YNL248C, strain rpa49, hits give low values 0.992 | locus YNL250W, strain rad50, hits give low values 1.03 | locus YNL271C, strain bni1, hits give low values 1.01 | locus YNL298W, strain CLA4, hits give low values 0.986 | locus YNL307C, strain MCK1, hits give low values 1 | locus YNL322C, strain KRE1 (second series), hits give low values 0.974 | locus YNL322C, strain KRE1, hits give low values 0.986 | locus YNR049C, strain mso1, hits give low values 0.975 | locus YNR052C, strain pop2, hits give low values 0.978 | locus YOL006C, strain TOP1, hits give low values 1.08 | locus YOL012C, strain htz1 1.01 | locus YOL147C, strain pex11, hits give low values 1.01 | locus YOR001W, strain rrp6, hits give low values 0.96 | locus YOR061W, strain CKA2, hits give low values 1.01 | locus YOR069W, strain VPS5, hits give low values 1.01 | locus YOR070C, strain gyp1, hits give low values 1 | locus YOR080W, strain dia2, hits give low values 0.975 | locus YOR083W, strain WHI5, hits give low values 1.03 | locus YOR106W, strain vam3, hits give low values 1.03 | locus YOR136W, strain idh2, hits give low values 1.01 | locus YOR144C, strain elg1, hits give low values 1.01 | locus YOR184W, strain ser1, hits give low values 0.973 | locus YOR231W, strain MKK1, hits give low values 0.974 | locus YOR265W, strain rbl2, hits give low values 0.991 | locus YOR270C, strain vph1, hits give low values 0.99 | locus YOR290C, strain snf2, hits give low values 0.969 | locus YOR316C, strain cot1, hits give low values 1.01 | locus YPL051W, strain arl3, hits give low values 0.993 | locus YPL078C, strain atp4, hits give low values 1.03 | locus YPL106C, strain sse1, hits give low values 0.99 | locus YPL240C, strain hsp82, hits give low values 0.974 | locus YPL241C, strain CIN2, hits give low values 1.02 | locus YPL256C, strain CLN2, hits give low values 1.01 | locus YPR119W, strain clb2, hits give low values 1.01 | locus YPR141C, strain kar3, hits give low values 1.02 | locus YPR163C, strain tif3, hits give low values 0.983 | locus YPR167C, strain met16, hits give low values 0.976 | strain wtn01, hits give low values 0.978
